# Test results: the supplement of paper PMC6763611
# System: Plasmodium falciparum NF54
# Assay: growth inhibition relative to untreated control; higher = more inhibition
# Details: 5 µM; minimal medium (MM); 72 h
# In short: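 P. falciparum NF54 ring stages (1% hematocrit, 1% parasitemia, 100 μL/well in 96-well half-area dark plates) were exposed for 72 h at 37 °C to single 5 μM or 1 μM doses of Pathogen Box compounds. The medium was minimal RPMI or minimal RPMI plus chorismate end-products (2.2 μM folate, 7.3 μM pABA, 7.3 μM pHBA, 111 μM tyrosine, 90 μM phenylalanine, tryptophan). Growth inhibition was read by SYBR Green, normalised to untreated controls, with uninfected erythrocytes as background.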
row,Compound,growth inhibition [%]
1,Cc1ccc(S(=O)(=O)n2cc(-c3ccnc(N)c3)c3cc(Br)cnc32)cc1,95.2
2,Nc1nc(N)c2c3c(sc2n1)CN(Cc1ccccc1)CC3,91.9
3,CC(=O)N1CCN(c2ccc(Oc3ccc(Cl)cc3O)cc2)CC1,< 0
4,COc1cccc(-n2nnnc2S(C)(=O)=O)c1,8.78
5,Cc1ccc(NC(=O)c2cc(S(=O)(=O)NC(C)(C)C)ccc2C)nc1,94.5
6,Cc1[nH]c2cc(F)cc(F)c2c(=O)c1-c1ccc(Oc2ccc(OC(F)(F)F)cc2)cc1,> 100
7,CS(=O)(=O)N1CCC(Cn2nc(Cc3cccc4ccccc34)c3c(N)ncnc32)CC1,17.6
8,CC(C)(C)c1cnc(NC(=O)c2ccccc2O)s1,3.99
9,COc1cc2ncnc(NC3CCN(Cc4ccccc4)CC3)c2cc1OC,92.2
10,CS(=O)(=O)c1cccc(-c2cnc3[nH]cc(-c4ccc(CCC(=O)O)cc4)c3c2)c1,86.2
11,Cc1c[nH]c(CCNC(=O)c2cc(-c3ccc(Cl)cc3)cs2)n1,94.7
12,COc1cc(C2=NCCN2)ccc1-c1cn(-c2cccc(C3=NCCN3)c2)nn1,88.7
13,COc1cccc(-c2cc3c(Nc4cccnc4)nccc3[nH]2)c1,94.8
14,CN(C)CCNC(=O)N1CCCN(c2ncnc3cc(-c4ccccc4)sc23)CC1,87
15,O=C(N[C@H](Cc1ccccc1)C(=O)Nc1ccccc1N1CCOCC1)c1cccs1,27.5
16,CC(C(=O)Nc1ccc2oc(-c3ccncc3)nc2c1)c1ccccc1 (stereo not drawn),< 0
17,FC(F)(F)c1nnc2ccc(Cl)nn12,8.78
18,Cc1nc(-c2ccccn2)nc(N(C)CCc2ccccc2)c1Cl,83.8
19,CCCn1nnc(NC(=O)COc2ccc(C3CCCCC3)cc2)n1,< 0

row,Compound,growth inhibition [%]
1,O=C(NCCc1ccn(-c2ccccc2)n1)C1CCCCC1,3.27
2,Nc1cccnc1Nc1ccc(Cl)cc1,19.2
3,COC(=O)c1c(NC(=O)c2cc3ccccc3oc2=O)sc2c1CCN(Cc1ccccc1)C2,1.3
4,CCN(CC)CCCCCCNc1cc(OC)cc2c(C)ccnc12,91.2
5,CCS(=O)(=O)N(Cc1ccco1)Cc1cc2ccc(C)cc2nc1O,94.5
6,CCNC(=O)C(C)Nc1nc(-c2cccnc2)nc2sc(C)c(C)c12 (stereo not drawn),31.6
7,Cc1nn(C(=O)Nc2cccc(C(F)(F)F)c2)c(C)c1Sc1ncccn1,39.2
8,CCc1nc2ccc(Cl)cn2c1C(=O)NCc1ccc(N2CCC(c3ccc(OC(F)(F)F)cc3)CC2)cc1,71.4
9,Cc1ccc2oc(-c3cc(NC(=O)Cc4ccccc4)ccc3Cl)nc2c1,< 0
10,COc1cc(CN2CCC3(C=Cc4ccccc43)CC2)cc2c1OCO2,8.3
11,CC(C)C(Oc1cccc2ccccc12)C(=O)O (stereo not drawn),0.0991
12,O=C(C(Cc1c[nH]c2ccccc12)NS(=O)(=O)c1ccc(Cl)cc1)N1CCCCC1 (stereo not drawn),88.7
13,O=C1COCc2ccc(Br)cc2N1Cc1ccc(C(F)(F)F)cc1,85.1
14,Nc1ncc(-c2cn[nH]c2)cc1-c1nc2cc(Cl)cnc2[nH]1,94.3
15,COc1ccccc1C(C)NCC(=O)Nc1cc(C(F)(F)F)ccc1Cl (stereo not drawn),88
16,Cc1ccc(-c2cc(C(=O)Nc3cccnc3)c3cc(Br)ccc3n2)cc1,86.3
17,O=C(NCc1ccoc1)N1CCN(Cc2ccc3c(c2)OCO3)CC1,< 0
18,CCCCOC(=O)Nc1cc2nc(C3CCCCC3)[nH]c2cc1N1CCCC1,5.52
19,O=C(Nc1ccc(N2CCNCC2)nc1)c1oc(-c2ccccc2)nc1C(F)(F)F,89.9
